In PubChem BioAssay AID1159580 (chemical genetic matrix, 2015):
Several values for one entry are separate records, joined by “and”; a condition that tells them apart may be missing. Identical values can stand only once. Among all 5,500 compounds or so, about 2,000 (36%) were called active. Not shown: some 18% with an inconclusive outcome. Rule as the data show it: active = normalized growth mostly below about 0.91 (no sharp cut-off); inconclusive = no clear call, values can overlap the other calls; inactive = mostly above about 0.92. The list shows a part of the results.

Experiment: chemical genetic growth profiling, strain panel (AID 1159580);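 also: tested at 20 µM; growth read once vehicle control cultures reached saturation at 30 °C; 1 = growth at the plate median or of vehicle wells; lower values mean less growth of the strain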
Conditions: S. cerevisiae deletion strains, growth OD

Measured: normalized growth

CCOC(=O)c1c(C)cc(O)c(C=O)c1O
inactive: locus YBR021W, strain FUR4, active compounds read low 0.851 | locus YDR195W, strain ref2 0.908
active: locus YAL013W, strain DEP1, active compounds read low 0.271 | locus YAL021C, strain ccr4, active compounds read low 0.615 | locus YAL026C, strain drs2, active compounds read low 0.212 | locus YAL030W, strain snc1, active compounds read low 0.725 | locus YBL061C, strain skt5, active compounds read low 0.642 | locus YBR009C, strain hhf1, active compounds read low 0.592 | locus YBR023C, strain chs3, active compounds read low 0.619 | locus YBR171W, strain sec66, active compounds read low 0.776 | locus YBR229C, strain ROT2, active compounds read low 0.541 | locus YBR231C, strain swc5, active compounds read low 0.548 | locus YBR279W, strain paf1, active compounds read low 0.66 | locus YCL011C, strain gbp2, active compounds read low 0.616 | locus YCL016C, strain dcc1, active compounds read low 0.714 | locus YCL029C, strain bik1, active compounds read low 0.144 | locus YCL061C, strain MRC1, active compounds read low 0.624 | locus YCL069W, strain vba3, active compounds read low 0.531 | locus YCR088W, strain abp1, active compounds read low 0.832 | locus YDL005C, strain med2, active compounds read low 0.903 | locus YDL035C, strain GPR1, active compounds read low 0.21 | locus YDL040C, strain nat1, active compounds read low 0.86 | locus YDL074C, strain BRE1, active compounds read low 0.156 | locus YDL101C, strain DUN1, active compounds read low 0.16 | locus YDL134C, strain PPH21, active compounds read low 0.249 | locus YDL185W, strain tfp1, active compounds read low 0.0651 | locus YDL192W, strain arf1, active compounds read low 0.202 | locus YDR001C, strain nth1, active compounds read low 0.841 | locus YDR069C, strain doa4, active compounds read low 0.516 | locus YDR101C, strain arx1, active compounds read low 0.181 | locus YDR137W, strain rgp1, active compounds read low 0.202 | locus YDR150W, strain NUM1, active compounds read low 0.436 | locus YDR159W, strain sac3, active compounds read low 0.413 | locus YDR162C, strain NBP2, active compounds read low 0.0543 | locus YDR297W, strain sur2, active compounds read low 0.609 | locus YDR318W, strain mcm21, active compounds read low 0.142 | locus YDR334W, strain swr1, active compounds read low 0.619 | locus YDR335W, strain msn5, active compounds read low 0.623 | locus YDR388W, active compounds read low 0.213 | locus YDR392W, strain spt3, active compounds read low 0.135 | locus YDR502C, strain sam2, active compounds read low 0.185 | locus YEL003W, strain gim4, active compounds read low 0.582 | locus YEL037C, strain rad23, active compounds read low 0.71 | locus YEL061C, strain CIN8 (second series), active compounds read low 0.643 | locus YEL061C, strain CIN8, active compounds read low 0.153 | locus YER015W, strain faa2, active compounds read low 0.516 | locus YER016W, strain bim1, active compounds read low 0.768 | locus YER110C, active compounds read low 0.295 | locus YER111C, strain swi4, active compounds read low 0.278 | locus YER155C, strain BEM2 (second series), active compounds read low 0.409 | locus YER155C, strain BEM2, active compounds read low 0.178 | locus YER167W, strain BCK2, active compounds read low 0.105 | locus YFR010W, strain ubp6, active compounds read low 0.681 | locus YGL078C, strain dbp3, active compounds read low 0.57 | locus YGL086W, strain mad1, active compounds read low 0.186 | locus YGL167C, strain pmr1, active compounds read low 0.842 | locus YGL173C, strain kem1, active compounds read low 0.27 | locus YGL227W, strain vid30, active compounds read low 0.821 | locus YGL240W, strain doc1, active compounds read low 0.503 | locus YGL248W, strain PDE1, active compounds read low 0.236 | locus YGL253W, strain hxk2, active compounds read low 0.283 | locus YGR078C, strain PAC10, active compounds read low 0.103 | locus YGR135W, strain pre9, active compounds read low 0.119 | locus YGR229C, strain SMI1, active compounds read low 0.0734 | locus YGR252W, strain gcn5, active compounds read low 0.303 | locus YHR013C, strain ard1, active compounds read low 0.506 | locus YHR027C, strain rpn1, active compounds read low 0.405 | locus YHR030C, strain SLT2, active compounds read low 0.064 and 0.117 | locus YHR079C, strain IRE1 (second series), active compounds read low 0.16 | locus YHR079C, strain IRE1, active compounds read low 0.138 | locus YHR094C, strain hxt1, active compounds read low 0.231 | locus YHR129C, strain ARP1, active compounds read low 0.187 | locus YHR142W, strain chs7, active compounds read low 0.345 | locus YHR200W, strain rpn10, active compounds read low 0.484 | locus YIL066C, strain RNR3, active compounds read low 0.167 | locus YIL073C, strain SPO22, active compounds read low 0.211 | locus YIL125W, strain kgd1, active compounds read low 0.471 | locus YIR030C, strain dcg1, active compounds read low 0.196 | locus YJL092W, strain hpr5, active compounds read low 0.756 | locus YJL095W, strain BCK1 (second series), active compounds read low 0.381 | locus YJL095W, strain BCK1, active compounds read low 0.0697 and 0.127 | locus YJL115W, strain asf1, active compounds read low 0.784 | locus YJL129C, strain trk1, active compounds read low 0.613 | locus YJL134W, strain LCB3, active compounds read low 0.535 | locus YJL154C, strain vps35, active compounds read low 0.774 | locus YJL164C, strain tpk1, active compounds read low 0.587 | locus YJL166W, strain qcr8, active compounds read low 0.449 | locus YJL168C, strain set2, active compounds read low 0.534 | locus YJL187C, strain SWE1 (second series), active compounds read low 0.15 | locus YJL187C, strain SWE1, active compounds read low 0.625 | locus YJR043C, strain POL32, active compounds read low 0.209 | locus YJR066W, strain TOR1, active compounds read low 0.091
